# From ChEMBL document CHEMBL2218924, “A broad activity screen in support of a chemogenomic map for kinase signalling research and drug discovery” (Biochem J, 2013)
# Assays:
# [1] = molecular target: Serine/threonine-protein kinase PLK3 (Homo sapiens) (UniProt Q9H4B4); details: at 1 µM
# [2] = molecular target: Serine/threonine-protein kinase PLK3 (Homo sapiens) (UniProt Q9H4B4); details: at 10 µM
# [3] = molecular target: Protein-tyrosine kinase 2-beta (Homo sapiens) (UniProt Q14289); details: at 1 µM
# [4] = molecular target: Protein-tyrosine kinase 2-beta (Homo sapiens) (UniProt Q14289); details: at 10 µM
# [5] = molecular target: Receptor-interacting serine/threonine-protein kinase 2 (Homo sapiens) (UniProt O43353); details: at 1 µM
# [6] = molecular target: Receptor-interacting serine/threonine-protein kinase 2 (Homo sapiens) (UniProt O43353); details: at 10 µM
# [7] = molecular target: T1, cAMP-dependent protein kinase catalytic subunit PRKX (Homo sapiens) (UniProt P51817); details: at 1 µM
# T1 sequence (whole entry): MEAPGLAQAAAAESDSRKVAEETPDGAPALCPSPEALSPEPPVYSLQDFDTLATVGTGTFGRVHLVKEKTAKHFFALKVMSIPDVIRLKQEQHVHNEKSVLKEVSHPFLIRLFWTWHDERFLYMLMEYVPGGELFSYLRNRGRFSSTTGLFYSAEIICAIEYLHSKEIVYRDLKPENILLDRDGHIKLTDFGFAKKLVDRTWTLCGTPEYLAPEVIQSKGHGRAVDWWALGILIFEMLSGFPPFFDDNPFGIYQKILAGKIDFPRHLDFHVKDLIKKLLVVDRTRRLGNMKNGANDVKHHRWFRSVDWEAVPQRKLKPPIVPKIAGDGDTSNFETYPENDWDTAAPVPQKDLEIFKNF
# [8] = molecular target: T1, cAMP-dependent protein kinase catalytic subunit PRKX (Homo sapiens); details: at 10 µM
# [9] = molecular target: Rho-associated protein kinase 1 (Homo sapiens) (UniProt Q13464); details: at 1 µM
# [10] = molecular target: Rho-associated protein kinase 1 (Homo sapiens) (UniProt Q13464); details: at 10 µM
# Sequence of Protein-tyrosine kinase 2-beta (Homo sapiens) (Q14289 whole entry, looked up): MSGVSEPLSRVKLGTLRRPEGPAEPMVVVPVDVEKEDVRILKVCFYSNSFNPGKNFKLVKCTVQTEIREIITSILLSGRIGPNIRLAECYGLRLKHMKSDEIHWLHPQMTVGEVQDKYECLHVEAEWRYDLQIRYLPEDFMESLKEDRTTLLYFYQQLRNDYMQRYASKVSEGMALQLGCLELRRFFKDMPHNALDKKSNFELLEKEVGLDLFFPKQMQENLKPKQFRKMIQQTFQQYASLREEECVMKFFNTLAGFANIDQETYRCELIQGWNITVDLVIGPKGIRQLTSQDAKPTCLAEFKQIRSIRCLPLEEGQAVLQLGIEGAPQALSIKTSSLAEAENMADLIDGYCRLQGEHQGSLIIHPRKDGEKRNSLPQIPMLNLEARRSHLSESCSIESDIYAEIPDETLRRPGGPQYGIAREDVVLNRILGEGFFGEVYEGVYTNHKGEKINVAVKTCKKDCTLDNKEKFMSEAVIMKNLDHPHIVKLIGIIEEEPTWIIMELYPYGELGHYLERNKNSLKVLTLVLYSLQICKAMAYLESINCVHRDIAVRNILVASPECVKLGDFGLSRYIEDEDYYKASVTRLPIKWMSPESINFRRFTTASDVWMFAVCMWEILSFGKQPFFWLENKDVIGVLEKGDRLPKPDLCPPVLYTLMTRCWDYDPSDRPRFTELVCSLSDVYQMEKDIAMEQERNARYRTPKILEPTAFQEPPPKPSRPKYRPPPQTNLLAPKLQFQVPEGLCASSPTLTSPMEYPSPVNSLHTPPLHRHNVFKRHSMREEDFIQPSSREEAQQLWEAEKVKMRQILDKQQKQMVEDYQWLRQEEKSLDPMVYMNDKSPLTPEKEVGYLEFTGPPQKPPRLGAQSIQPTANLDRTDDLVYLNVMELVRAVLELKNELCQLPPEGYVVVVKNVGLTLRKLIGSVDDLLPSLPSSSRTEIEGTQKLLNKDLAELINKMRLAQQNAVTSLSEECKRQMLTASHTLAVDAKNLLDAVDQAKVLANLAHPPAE
# Sequence of Serine/threonine-protein kinase PLK3 (Homo sapiens) (Q9H4B4 whole entry, looked up): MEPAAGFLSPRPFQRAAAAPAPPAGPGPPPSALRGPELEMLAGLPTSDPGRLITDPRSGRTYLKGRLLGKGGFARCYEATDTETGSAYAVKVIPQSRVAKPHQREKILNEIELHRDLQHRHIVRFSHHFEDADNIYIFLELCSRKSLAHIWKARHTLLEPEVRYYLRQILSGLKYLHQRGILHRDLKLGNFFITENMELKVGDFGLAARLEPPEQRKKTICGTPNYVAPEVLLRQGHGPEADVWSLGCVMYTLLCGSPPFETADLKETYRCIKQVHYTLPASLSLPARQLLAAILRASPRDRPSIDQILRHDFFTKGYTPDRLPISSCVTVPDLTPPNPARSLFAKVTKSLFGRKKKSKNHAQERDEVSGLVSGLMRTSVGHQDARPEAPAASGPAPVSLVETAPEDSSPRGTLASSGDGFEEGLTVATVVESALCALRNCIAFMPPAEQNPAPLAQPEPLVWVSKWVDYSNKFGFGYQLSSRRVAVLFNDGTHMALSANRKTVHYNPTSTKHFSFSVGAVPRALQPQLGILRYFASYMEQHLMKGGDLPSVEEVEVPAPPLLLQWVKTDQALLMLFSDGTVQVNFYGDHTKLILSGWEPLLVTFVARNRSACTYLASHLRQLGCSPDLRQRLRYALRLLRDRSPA
# Sequence of Receptor-interacting serine/threonine-protein kinase 2 (Homo sapiens) (O43353 whole entry): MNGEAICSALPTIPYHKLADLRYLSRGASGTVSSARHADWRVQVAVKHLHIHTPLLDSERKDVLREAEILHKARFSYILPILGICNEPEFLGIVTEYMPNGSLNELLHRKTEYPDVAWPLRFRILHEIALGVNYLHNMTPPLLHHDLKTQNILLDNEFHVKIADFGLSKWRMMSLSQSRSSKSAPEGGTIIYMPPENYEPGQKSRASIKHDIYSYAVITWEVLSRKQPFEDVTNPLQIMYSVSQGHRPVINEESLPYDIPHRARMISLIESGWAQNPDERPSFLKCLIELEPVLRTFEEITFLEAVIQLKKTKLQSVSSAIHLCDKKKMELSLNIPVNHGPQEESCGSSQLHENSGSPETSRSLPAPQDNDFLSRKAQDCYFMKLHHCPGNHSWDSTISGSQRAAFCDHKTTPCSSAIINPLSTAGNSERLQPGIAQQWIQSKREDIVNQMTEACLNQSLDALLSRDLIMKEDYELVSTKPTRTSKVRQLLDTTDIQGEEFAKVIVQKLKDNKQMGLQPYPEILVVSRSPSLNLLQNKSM
# Sequence of Rho-associated protein kinase 1 (Homo sapiens) (Q13464 2-1354 limits assumed): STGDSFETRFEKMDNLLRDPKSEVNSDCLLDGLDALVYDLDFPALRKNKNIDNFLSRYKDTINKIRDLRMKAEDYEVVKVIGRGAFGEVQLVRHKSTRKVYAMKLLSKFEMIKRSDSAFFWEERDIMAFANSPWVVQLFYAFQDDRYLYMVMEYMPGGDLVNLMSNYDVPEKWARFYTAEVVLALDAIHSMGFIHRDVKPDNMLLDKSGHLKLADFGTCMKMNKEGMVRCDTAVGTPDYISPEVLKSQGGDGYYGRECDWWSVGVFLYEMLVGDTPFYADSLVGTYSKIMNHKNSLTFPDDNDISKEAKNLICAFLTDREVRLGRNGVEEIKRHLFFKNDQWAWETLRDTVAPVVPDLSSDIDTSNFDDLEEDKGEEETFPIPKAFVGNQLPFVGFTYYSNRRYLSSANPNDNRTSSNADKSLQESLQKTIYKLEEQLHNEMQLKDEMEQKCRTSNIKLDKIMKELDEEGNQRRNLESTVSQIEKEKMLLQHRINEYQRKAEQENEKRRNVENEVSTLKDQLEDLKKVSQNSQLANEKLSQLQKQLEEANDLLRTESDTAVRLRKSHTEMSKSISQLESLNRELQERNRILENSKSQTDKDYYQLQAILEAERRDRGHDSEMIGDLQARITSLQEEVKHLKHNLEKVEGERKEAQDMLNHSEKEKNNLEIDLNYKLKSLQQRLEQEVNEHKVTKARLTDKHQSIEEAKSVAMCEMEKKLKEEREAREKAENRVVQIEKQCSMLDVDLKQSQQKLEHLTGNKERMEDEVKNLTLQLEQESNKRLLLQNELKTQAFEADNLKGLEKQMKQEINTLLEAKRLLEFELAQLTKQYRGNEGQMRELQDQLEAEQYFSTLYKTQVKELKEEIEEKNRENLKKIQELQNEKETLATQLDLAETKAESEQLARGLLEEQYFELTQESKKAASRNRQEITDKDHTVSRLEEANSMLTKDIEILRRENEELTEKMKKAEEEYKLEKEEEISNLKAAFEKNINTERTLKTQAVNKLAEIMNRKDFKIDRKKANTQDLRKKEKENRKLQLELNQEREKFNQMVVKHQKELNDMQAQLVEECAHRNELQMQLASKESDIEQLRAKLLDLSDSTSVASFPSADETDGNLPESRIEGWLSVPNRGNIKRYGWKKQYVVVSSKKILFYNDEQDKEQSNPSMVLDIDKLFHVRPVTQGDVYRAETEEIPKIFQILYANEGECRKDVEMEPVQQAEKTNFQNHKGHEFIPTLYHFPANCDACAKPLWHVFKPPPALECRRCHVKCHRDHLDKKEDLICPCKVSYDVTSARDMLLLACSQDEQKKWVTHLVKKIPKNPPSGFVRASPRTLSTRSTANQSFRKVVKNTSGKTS
SMILES,residual activity [1],residual activity [2] [%],residual activity [3] [%],residual activity [4] [%],residual activity [5] [%],residual activity [6] [%],residual activity [7] [%],residual activity [8] [%],residual activity [9] [%],residual activity [10] [%]
CCOC(=O)c1c(C)[nH]c(/C=C2\C(=O)Nc3ccccc32)c1C,86% (inactive),88,80,45,96,99,–,–,–,–
Nc1ncnc2c1cnn2-c1ccccc1,93% (inactive),95,–,97,93,67,94,91,–,–
Nc1n[nH]c2nc3ccccc3nc12,89% (inactive),83,–,92,94,–,118,84,–,–
COc1ccc(Cl)cc1NC(=O)Nc1cc(C)nc2ccccc12,96% (inactive),93,–,85,99,93,–,55,–,–
Cc1cc(C)c(/C=C2\C(=O)Nc3ccccc32)[nH]1,102% (inactive),–,–,–,–,–,–,–,–,–
O=c1cc(N2CCOCC2)oc2c1ccc1ccccc12,99% (inactive),68,130,100,86,83,97,96,–,–
CC(C)c1nn(-c2c(Cl)cccc2Cl)c2nc(Cc3ccc(OCCO)cc3)[nH]c(=O)c12,103% (inactive),96,109,99,90,83,94,87,–,–
Cn1sc(=O)n(Cc2ccccc2)c1=O,–,89,–,–,92,86,76,87,–,–
COc1ccc(-c2cnc3c(-c4ccsc4)cnn3c2)cc1,87% (inactive),97,136,94,99,92,81,93,–,–
NC(=O)c1cccc(-c2cc(Nc3ccc(OC(F)(F)F)cc3)ncn2)c1,100% (inactive),97,128,95,93,56,–,–,–,–
O=C(CCCc1ccc(-c2ccccc2F)cc1)Nc1ccc(O)cc1,99% (inactive),98,105,104,94,95,100,101,107,100
O=C1Cc2c([nH]c3ccc([N+](=O)[O-])cc23)-c2ccccc2N1,107% (inactive),–,45,38,53,23,81,53,107,–
CCCCc1c(-c2ccc(O)cc2)[nH]c2nccnc12,100% (inactive),100,54,26,38,30,93,100,–,–
O=C1NC(=O)c2c1c1c3ccccc3[nH]c1n1cncc21,55% (inactive),31,32,19,79,72,80,75,–,96
CCCC(=O)Oc1ccc2[nH]c(C(=O)c3cc4ccccc4[nH]3)cc2c1,93% (inactive),85,122,85,91,89,88,92,103,128
Fc1ccc(-c2nc3n(c2-c2ccncc2)CCS3)cc1,100% (inactive),95,–,–,65,24,92,92,123,–
O=C1Nc2ccc(Cl)cc2/C1=C/c1cc(Cl)c(O)c(Cl)c1,94% (inactive),95,96,28,32,25,59,63,–,121

SMILES,residual activity [1],residual activity [2] [%],residual activity [3] [%],residual activity [4] [%],residual activity [5] [%],residual activity [6] [%],residual activity [7] [%],residual activity [8] [%],residual activity [9] [%],residual activity [10] [%]
O=C1C(Cl)=C(N2C(=O)CCC2=O)C(=O)c2ccccc21,96% (inactive),93,91,–,92,95,93,92,–,88
Nc1ncnc2c1c(-c1ccc(Oc3ccccc3)cc1)cn2C1CCCC1,80% (inactive),91,86,25,21,15,85,66,116,122
NC(=O)Nc1sc(-c2ccc(F)cc2)cc1C(N)=O,88% (inactive),81,56,10,67,29,85,55,–,101
CC(C)(C)n1nc(Cc2cccc3ccccc23)c2c(N)ncnc21,94% (inactive),97,89,29,27,17,98,75,114,125
CSc1nc(-c2ccc(F)cc2)c(-c2ccnc(NC(C)c3ccccc3)c2)[nH]1 (configuration not stated),91% (inactive),90,–,85,75,30,87,58,–,96
O=C(NC(NC(=S)Nc1ccc(F)c([N+](=O)[O-])c1)C(Cl)(Cl)Cl)C(c1ccccc1)c1ccccc1 (configuration not stated),100% (inactive),98,–,–,92,92,82,52,–,–
Nc1ncnc2[nH]nc(Nc3ccc(F)cc3)c12,103% (inactive),94,101,79,46,21,–,21,128,101
CC(C)[C@H](CO)Nc1nc(Nc2cc(N)cc(Cl)c2)c2ncn(C(C)C)c2n1,99% (inactive),77,59,7,85,77,–,88,–,84
O=C1Cc2c([nH]c3ccc(Br)cc23)-c2ccccc2N1,95% (inactive),83,89,58,49,22,–,–,–,–
O=C(O)/C=C/c1cc(Br)c(Br)c(Br)c1Br,60% (inactive),-9,–,–,100,83,68,76,–,98
O=C(c1ccccc1)c1ccc(N2CCOCC2)cc1O,91% (inactive),88,130,–,99,87,86,94,–,121
COc1cc2nccc(Oc3ccc(NC(=S)NC(=O)c4ccccc4C)cc3)c2cc1OC,80% (inactive),89,82,60,51,34,68,52,–,–
CC(C)(C)c1nc2c3ccc(F)cc3c3c(=O)[nH]ccc3c2[nH]1,55% (inactive),64,–,–,18,20,–,–,–,–
O=c1cc(N2CCNCC2)oc2c(-c3ccccc3)cccc12,100% (inactive),95,–,96,97,82,93,87,–,–
COc1cc2ncnc(Nc3cccc(Cl)c3)c2cc1OC,83% (inactive),–,117,76,26,16,122,–,–,–
N#C/C(=C\c1ccc(O)c(O)c1)C(=O)NCc1ccccc1,–,80,–,–,–,–,–,–,–,–
